Sampled rows, rich in hits. Any-hit rate of the full collection: about 15%.
VP16 counter: counter-screen for ROR gamma inhibitors: Gal4-VP16 reporter; Potency, µM (series often up to 53.6 µM), most hits filed as inhibitors; Drosophila S2 Gal4-VP16 UAS-luciferase, luminescence, 20 h; AID 2546; 310,000 tested, 3.5% active;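 further: Gal4-VP16 expression switched on by copper sulfate through the metallothionein promoter; nearly all actives have a fitted effect of over 50% in size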
RORgamma inh: blocks mouse ROR gamma transcriptional activity; AID 2551; P51450; 310,000 tested, 5.4% active; Drosophila S2 Gal4-RORgamma UAS-luciferase reporter, 20 h; Potency, µM (series often up to 53.6 µM), usual class: inhibitors; further: nearly all actives have a fitted effect of over 60% in size
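Luminescence from a UAS-regulated Photinus luciferase reporter in stably transfected Drosophila Schneider cells is measured; decreased signal marks ROR gamma inhibition. Fusion expression is induced by 700 uM copper sulfate for 20 hr.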
ALOX12 inh: blocks human arachidonate 12S-lipoxygenase | P18054 | Potency, µM (top dose mostly 108 µM), actives largely listed as inhibitors | purified 12hLO, xylenol orange hydroperoxide absorbance | 580,000 tested, 1.1% active | AID 1671190
Target sequence (P18054 whole entry, looked up): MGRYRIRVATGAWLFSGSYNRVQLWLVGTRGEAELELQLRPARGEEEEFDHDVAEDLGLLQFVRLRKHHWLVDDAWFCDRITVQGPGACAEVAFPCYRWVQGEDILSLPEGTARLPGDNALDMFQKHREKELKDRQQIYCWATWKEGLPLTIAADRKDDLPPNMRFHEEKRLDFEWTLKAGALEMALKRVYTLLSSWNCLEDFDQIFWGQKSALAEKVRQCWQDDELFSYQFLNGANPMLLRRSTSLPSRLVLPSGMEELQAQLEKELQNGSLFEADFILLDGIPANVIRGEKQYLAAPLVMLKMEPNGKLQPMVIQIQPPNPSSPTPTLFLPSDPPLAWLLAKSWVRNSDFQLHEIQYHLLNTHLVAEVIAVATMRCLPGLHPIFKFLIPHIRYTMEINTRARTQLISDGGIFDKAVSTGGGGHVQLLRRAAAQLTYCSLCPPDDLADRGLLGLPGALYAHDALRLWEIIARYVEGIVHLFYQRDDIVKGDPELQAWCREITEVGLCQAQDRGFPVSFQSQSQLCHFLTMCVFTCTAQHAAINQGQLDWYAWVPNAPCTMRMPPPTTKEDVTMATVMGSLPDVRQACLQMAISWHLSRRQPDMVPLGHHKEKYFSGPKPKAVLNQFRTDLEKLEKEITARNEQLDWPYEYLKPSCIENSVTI
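Purified human 12hLO at 150 nM in 25 mM Hepes, 0.01% Triton X-100, pH 7.0, preincubated 15 min at room temperature with compound. Reaction started with 40 uM arachidonic acid, 30 min at room temperature. Hydroperoxide measured by Fe-xylenol orange, 573/405 nm absorbance ratio.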
DT40 TDP1 CPT: growth inhibition of DT40 Tdp1-/-;hTDP1 cells with camptothecin (screen for TDP1 inhibitors); 420,000 tested, 12% active; chicken DT40 Tdp1-/-;hTDP1 cells + 20 nM CPT, ATP luminescence, 48 h; Potency, µM (doses to about 46.2 µM), actives largely listed as inhibitors; AID 686979; further: nearly all actives have a fitted effect of over 55% in size
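Chicken DT40 Tdp1-/- cells stably complemented with human TDP1 were seeded at 400 cells/well in medium containing 20 nM camptothecin, exposed to pin-transferred compounds, and grown at 37 °C for at least 48 hr. Viability was read as ATP luminescence.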
TDP1 cell noCPT: qHTS for Inhibitors of human tyrosyl-DNA phosphodiesterase 1 (TDP1): qHTS in cells in absence of CPT | DT40 Tdp1-/- hTDP1 cells, no CPT, ATP luminescence, 48 h | Potency, µM (top dose mostly 46.2 µM), hits mostly inhibitors | 420,000 tested, 15% active | AID 686978, 2013; further: nearly all actives have a fitted effect of over 55% in size
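Luminescent ATP content (CellTiter-Glo) served as the growth readout. Knockout chicken DT40 cells expressing human TDP1 were exposed to compounds without camptothecin for a minimum 48 hr at 37 °C.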
ELG1 repair inh: inhibitors of ELG1-dependent DNA repair in HEK293T cells. HEK293T ELG1-luciferase reporter, luminescence, 16 h; DNA damage induced by 5-fluorouridine. 330,000 tested, 2.3% active. AID 504467. Potency, µM (highest dose often 46.1 µM), usual class: inhibitors; further: nearly all actives have a fitted effect of over 55% in size
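Cells (2,000 per well) received 5-fluorouridine plus test compound or DMSO and were incubated 16 hr at 37 °C, 5% CO2. Luciferase activity was read by luminescence 30 min after ONE-Glo addition; signal suppression marked inhibition of damage-induced ELG1 function.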
Of the large screens only hits and unclear results are named; the others gave an inactive call. The call rests on the fitted dose curve; in most records, active means well fitted curve in the direction sought with a large enough effect; inconclusive means small, poorly fitted or top-dose-only effect, or another doubt; inactive means no such curve, though single readings can be large; an effect the other way counts as inactive or inconclusive.

COC(=O)C1(CC2CC(c3ccccc3)=NO2)CCN(C(=O)OC(C)(C)C)CC1 (configuration not stated)	DT40 TDP1 CPT inconclusive, TDP1 cell noCPT 21µM (no result: VP16 counter, RORgamma inh, ELG1 repair inh)
COc1ccc(CCNS(=O)(=O)c2ccc(N3CCCC3=O)cc2)cc1	DT40 TDP1 CPT 20.6µM, TDP1 cell noCPT 20.6µM (no result: VP16 counter, RORgamma inh, ELG1 repair inh)
CC(Sc1nnc(NC2CCCCC2)s1)C(=O)Nc1ccc2c(c1)C(=O)c1ccccc1C2=O (configuration not stated)	DT40 TDP1 CPT inconclusive, TDP1 cell noCPT 20.6µM, ELG1 repair inh inconclusive
Cc1cnc(C2CC2)n1C1CCCN(Cc2ccccc2)C1 (configuration not stated)	none (no result: VP16 counter, RORgamma inh, DT40 TDP1 CPT, TDP1 cell noCPT, ELG1 repair inh)
CNC(=O)[C@@H](C1CCCCC1)N1CCC[C@H]1C(=O)N1CCC1	none (no result: VP16 counter, RORgamma inh, DT40 TDP1 CPT, TDP1 cell noCPT, ELG1 repair inh)
COc1ccc(-c2c(C#N)c(N)nc3c2c(=O)n(C)c(=O)n3C)cc1	DT40 TDP1 CPT inconclusive, TDP1 cell noCPT 13µM, ELG1 repair inh inconclusive
CCc1cccc(C)c1Nc1c(-c2cccs2)nc2nc(C)cc(C)n12	DT40 TDP1 CPT inconclusive, TDP1 cell noCPT inconclusive (no result: VP16 counter, RORgamma inh, ELG1 repair inh)
CCCCCCCN1CCC(=O)N([C@H](CO)CC(C)C)CC1	DT40 TDP1 CPT inconclusive, TDP1 cell noCPT 23µM
CCOC(=O)CSC1=NC(=O)/C(=C/c2ccc(OC)cc2)S1	VP16 counter inconclusive, DT40 TDP1 CPT 1.5µM, TDP1 cell noCPT 1.3µM, ELG1 repair inh inconclusive (no result: ALOX12 inh)
COc1ccccc1NC(=S)N(CCc1c(C)[nH]c2ccccc12)Cc1cccs1	RORgamma inh inconclusive, DT40 TDP1 CPT inconclusive, TDP1 cell noCPT inconclusive, ELG1 repair inh inconclusive
Cc1cc(C)c(NC(=O)CSc2ncc3c(n2)-c2cc(Cl)ccc2N(C)S3(=O)=O)c(C)c1	ALOX12 inh inconclusive, DT40 TDP1 CPT 0.164µM, TDP1 cell noCPT 0.0461µM (no result: VP16 counter, RORgamma inh, ELG1 repair inh)
CCN1CCN(S(=O)(=O)c2ccc(Cl)c(C(=O)N(CC)Cc3ccccc3)c2)CC1	ALOX12 inh inconclusive, DT40 TDP1 CPT inconclusive, TDP1 cell noCPT inconclusive (no result: VP16 counter, RORgamma inh)
CC(C)(C)N=C1NN=C(c2ccc(S(=O)(=O)N3CCCCC3)cc2)CS1	ALOX12 inh inconclusive, DT40 TDP1 CPT 16µM, TDP1 cell noCPT inconclusive, ELG1 repair inh inconclusive (no result: VP16 counter, RORgamma inh)
Cn1c(Oc2ccccc2NCc2cc(Br)ccc2O)cc(=O)n(C)c1=O	VP16 counter inconclusive, RORgamma inh inconclusive, DT40 TDP1 CPT 18.4µM, TDP1 cell noCPT 23.1µM, ELG1 repair inh inconclusive
COc1cccc(-c2ccc3ncnc(NCc4ccccc4)c3c2)c1	DT40 TDP1 CPT inconclusive, TDP1 cell noCPT 20.6µM (no result: ELG1 repair inh)
COc1ccc2oc(C(=O)N3CCC(C(=O)Nc4ccc5c(c4)OCO5)CC3)c(C)c2c1	none (no result: VP16 counter, RORgamma inh, DT40 TDP1 CPT, TDP1 cell noCPT, ELG1 repair inh)
CC(=O)Nc1c(SC(F)(F)F)cc(SC(F)(F)F)cc1SC(F)(F)F	none (no result: VP16 counter, RORgamma inh, DT40 TDP1 CPT, TDP1 cell noCPT, ELG1 repair inh)
COc1ccc(CCNC(=O)C(C(C)C)N2Cc3ccccc3C2=O)c(OC)c1OC (configuration not stated)	none (no result: VP16 counter, RORgamma inh, DT40 TDP1 CPT, TDP1 cell noCPT, ELG1 repair inh)
Cc1sc2ncnc(N3CCN(S(=O)(=O)c4ccccc4)CC3)c2c1C	DT40 TDP1 CPT 8.2µM, TDP1 cell noCPT 6.5µM, ELG1 repair inh inconclusive (no result: VP16 counter, RORgamma inh, ALOX12 inh)
CC(C)CC(NC(=O)C1CCC(C)CC1)C(=O)OCC(=O)c1ccc(Cl)cc1 (configuration not stated)	none (no result: VP16 counter, RORgamma inh, ELG1 repair inh)
COc1cccc(-c2cc3c(=O)n(CCNC(=O)c4ccc(F)cc4)ccn3n2)c1	none (no result: VP16 counter, RORgamma inh, DT40 TDP1 CPT, TDP1 cell noCPT, ELG1 repair inh)
Cc1ccc(OCC(=O)Nc2ccc(S(=O)(=O)NC(C)(C)C)cc2)c(Br)c1	none (no result: VP16 counter, RORgamma inh, DT40 TDP1 CPT, TDP1 cell noCPT, ELG1 repair inh)
Cc1coc2cc3oc(=O)c(CCC(=O)NCCCn4ccnc4)c(C)c3cc12	DT40 TDP1 CPT inconclusive, TDP1 cell noCPT inconclusive
Cc1oc2cc3oc(=O)c(CCC(=O)NCCCN4CCOCC4)c(C)c3cc2c1C	DT40 TDP1 CPT 23µM, TDP1 cell noCPT inconclusive, ELG1 repair inh inconclusive
CCC(C)NC(=O)Nc1c(NC)c2ccccc2oc1=O (configuration not stated)	none (no result: VP16 counter, RORgamma inh, DT40 TDP1 CPT, TDP1 cell noCPT, ELG1 repair inh)
CCCn1nc(C(=O)OCCOc2ccc(C)cc2)c2ccccc2c1=O	none (no result: VP16 counter, RORgamma inh, DT40 TDP1 CPT, TDP1 cell noCPT, ELG1 repair inh)
